Data published in PubChem BioAssay (NCI).
Several values for one entry are separate records, joined by “and”; a condition that tells them apart may be missing. Equal entries are not always repeated. About 83,000 compounds went through this panel and 20% of them were active in at least one assay; those are over-represented in the sample as a whole.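 Each cell line was grown in a 96-well plate and treated with one concentration of compound for 48 hours. Values below 10 were considered active.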 A number with no mark means an inactive call. Activity calls are given as the source filed them.

How the values were obtained:
Assay in all cases: NCI-60 one-dose screen, 48 h (100 = growth as untreated, 0 = no growth, -100 = all killed)
NCI-H23 lung = conditions: 10 µM unless noted
NCI-H226 lung = system: NCI-H226 lung
NCI-H322M lung = system: NCI-H322M lung
HOP-62 NSCLC = system: HOP-62 NSCLC
NCI-H460 lung = system: NCI-H460 lung
HOP-92 NSCLC = system: HOP-92 NSCLC
NCI-H522 lung = conditions: 10 µM unless noted
A549/ATCC NSCLC = system: A549/ATCC NSCLC
786-0 renal = system: 786-0 renal
COLO 205 colon = system: COLO 205 colon

Which growth (NCI-H23 lung) does the source give for `CNC(=O)N/N=C/c1ccc([N+](=O)[O-])o1` here?
The growth was 101%.

What about the growth (NCI-H226 lung; 10 µM unless noted) of the same compound?
The growth was 104%.

What about the growth (NCI-H322M lung; 10 µM unless noted) of the same compound?
The growth was 88.7%.

What about the growth (HOP-62 NSCLC; 10 µM unless noted) of the same compound?
Its growth is 102%.

And the growth (NCI-H460 lung; 10 µM unless noted)?
The growth was 109%.

What about the growth (HOP-92 NSCLC; 10 µM unless noted) of the same compound?
The growth was 101%.

And the growth (NCI-H522 lung)?
Its growth is 85.2%.

What about the growth (A549/ATCC NSCLC; 10 µM unless noted) of the same compound?
Its growth is 82.3%.

And the growth (786-0 renal; 10 µM unless noted)?
The growth was 111%.

What about the growth (COLO 205 colon; 10 µM unless noted) of the same compound?
Its growth is 109%.

What does the source list for `OC(CNc1ccnc2cc(Cl)ccc12)CNc1ccnc2cc(Cl)ccc12`?
growth (NCI-H23 lung): 72%; growth (NCI-H226 lung; 10 µM unless noted): 39.3%; growth (NCI-H322M lung; 10 µM unless noted): 52.1%; growth (HOP-62 NSCLC; 10 µM unless noted): 98.7%; growth (NCI-H460 lung; 10 µM unless noted): 63.5%; growth (HOP-92 NSCLC; 10 µM unless noted): 77.6%; growth (NCI-H522 lung): -3.14% (active); growth (A549/ATCC NSCLC; 10 µM unless noted): 95.3%; growth (786-0 renal; 10 µM unless noted): 95.5%; growth (COLO 205 colon; 10 µM unless noted): -55.4% (active)

With `CNc1ccc2c(c1)c1ccccc1n2C` as the compound, how does the growth (NCI-H23 lung) read?
The growth was 85.2%.

And the growth (NCI-H226 lung; 10 µM unless noted)?
The growth was 101%.

What about the growth (NCI-H322M lung; 10 µM unless noted) of the same compound?
The growth was 98.4%.

What about the growth (HOP-62 NSCLC; 10 µM unless noted) of the same compound?
The growth was 100%.

What about the growth (NCI-H460 lung; 10 µM unless noted) of the same compound?
Its growth is 108%.

And the growth (HOP-92 NSCLC; 10 µM unless noted)?
The growth was 99.5%.

What about the growth (NCI-H522 lung) of the same compound?
Its growth is 92.4%.

And the growth (A549/ATCC NSCLC; 10 µM unless noted)?
Its growth is 105%.

And the growth (786-0 renal; 10 µM unless noted)?
The growth was 105%.

And the growth (COLO 205 colon; 10 µM unless noted)?
The growth was 111%.

Which growth (NCI-H23 lung) does the source give for `CCCCCCC(C)c1ccccc1O` (stereo unspecified) (tested in a mixture with another compound) here?
The growth was 90.2%.

What about the growth (NCI-H226 lung; 10 µM unless noted) of the same compound?
The growth was 109%.

And the growth (NCI-H322M lung; 10 µM unless noted)?
The growth was 117%.

What about the growth (HOP-62 NSCLC; 10 µM unless noted) of the same compound?
The growth was 99%.

What about the growth (NCI-H460 lung; 10 µM unless noted) of the same compound?
The growth was 101%.

And the growth (HOP-92 NSCLC; 10 µM unless noted)?
Its growth is 69.1%.

What about the growth (NCI-H522 lung) of the same compound?
The growth was 105%.

And the growth (A549/ATCC NSCLC; 10 µM unless noted)?
The growth was 100%.

What about the growth (COLO 205 colon; 10 µM unless noted) of the same compound?
Its growth is 108%.

`CN(C)c1ccc(/C=N/N=C(\C#N)[S][Sn]([Cl])([c]2ccccc2)[c]2ccccc2)cc1` was tested. Which growth (NCI-H23 lung) did it give?
The growth was 28.6%.

And the growth (NCI-H226 lung; 10 µM unless noted)?
Its growth is -69.4% (active).

What about the growth (NCI-H322M lung; 10 µM unless noted) of the same compound?
Its growth is 84.1%.

What about the growth (HOP-62 NSCLC; 10 µM unless noted) of the same compound?
Its growth is 84.5%.

And the growth (NCI-H460 lung; 10 µM unless noted)?
Its growth is 84.3%.

And the growth (HOP-92 NSCLC; 10 µM unless noted)?
The growth was -15.6% (active).

And the growth (NCI-H522 lung)?
Its growth is -81.4% (active).

And the growth (A549/ATCC NSCLC; 10 µM unless noted)?
Its growth is 78.3%.

And the growth (786-0 renal; 10 µM unless noted)?
Its growth is 10.8%.

What about the growth (COLO 205 colon; 10 µM unless noted) of the same compound?
Its growth is -51.6% (active).

What does the source list for `O=C(Nc1c(Cl)cccc1Cl)Oc1cccc2cccnc12`?
growth (NCI-H226 lung; 10 µM): 66.1%; growth (NCI-H226 lung; 100 µM): 13.9%; growth (NCI-H322M lung; 10 µM): 23.7%; growth (NCI-H322M lung; 100 µM): 25%; growth (HOP-62 NSCLC; 10 µM): 47.5%; growth (HOP-62 NSCLC; 100 µM): 28.8%; growth (NCI-H460 lung; 10 µM): 27.1%; growth (NCI-H460 lung; 100 µM): 9% (active); growth (HOP-92 NSCLC; 10 µM): 53.2%; growth (HOP-92 NSCLC; 100 µM): 23.2%; growth (NCI-H522 lung): -4.33% [100 µM] (active); growth (A549/ATCC NSCLC; 10 µM): 38%; growth (A549/ATCC NSCLC; 100 µM): 18.2%; growth (786-0 renal; 10 µM): 72%; growth (786-0 renal; 100 µM): 31.3%; growth (COLO 205 colon; 10 µM): 52.4%; growth (COLO 205 colon; 100 µM): 92.8%

Which growth (NCI-H23 lung) does the source give for `CCCCCCCCCCCCCCCCCCOP(=O)([O-])OC1CC[N+](C)(C)CC1` here?
The growth was 76.2% and 60.8%.

What about the growth (NCI-H226 lung; 10 µM unless noted) of the same compound?
Its growth is 48.9% and 18.8%.

And the growth (NCI-H322M lung; 10 µM unless noted)?
The growth was 59.2% and 40%.

What about the growth (HOP-62 NSCLC; 10 µM unless noted) of the same compound?
The growth was 5.84% (active) and -72.5% (active).

And the growth (NCI-H460 lung; 10 µM unless noted)?
The growth was 1.19% (active) and -34.8% (active).

What about the growth (HOP-92 NSCLC; 10 µM unless noted) of the same compound?
Its growth is -25.3% (active).

And the growth (NCI-H522 lung)?
The growth was -52.1% (active) and -87.8% (active).

And the growth (A549/ATCC NSCLC; 10 µM unless noted)?
Its growth is 17.1% and 38.2%.

And the growth (786-0 renal; 10 µM unless noted)?
Its growth is -28.4% (active) and -54.9% (active).

What about the growth (COLO 205 colon; 10 µM unless noted) of the same compound?
Its growth is -34.2% (active) and -30.8% (active).

How did the growth (NCI-H23 lung) turn out when `O[C@H]1[C@H]2c3cc4c(cc3CN3CCC(=C[C@@H]1O)[C@H]23)OCO4` was run?
Its growth is 15.3%.

And the growth (NCI-H226 lung; 10 µM unless noted)?
The growth was 15.3%.

And the growth (NCI-H322M lung; 10 µM unless noted)?
Its growth is 18.5%.

And the growth (HOP-62 NSCLC; 10 µM unless noted)?
The growth was 26.5%.

What about the growth (NCI-H460 lung; 10 µM unless noted) of the same compound?
Its growth is 18.4%.

What about the growth (HOP-92 NSCLC; 10 µM unless noted) of the same compound?
Its growth is -3.91% (active).

What about the growth (NCI-H522 lung) of the same compound?
The growth was 25%.

And the growth (A549/ATCC NSCLC; 10 µM unless noted)?
The growth was 19.1%.

What about the growth (786-0 renal; 10 µM unless noted) of the same compound?
The growth was 31.9%.

And the growth (COLO 205 colon; 10 µM unless noted)?
Its growth is 9.67% (active).

`CCC1OC(OC)C=CC1=O` (stereo unspecified) was tested. Which growth (NCI-H23 lung) did it give?
The growth was 106%.

What about the growth (NCI-H226 lung; 10 µM unless noted) of the same compound?
The growth was 103%.

And the growth (NCI-H322M lung; 10 µM unless noted)?
Its growth is 108%.

And the growth (HOP-62 NSCLC; 10 µM unless noted)?
Its growth is 98.2%.

And the growth (NCI-H460 lung; 10 µM unless noted)?
Its growth is 108%.

And the growth (HOP-92 NSCLC; 10 µM unless noted)?
The growth was 90.1%.

And the growth (NCI-H522 lung)?
Its growth is 95.5%.

And the growth (A549/ATCC NSCLC; 10 µM unless noted)?
The growth was 102%.

What about the growth (786-0 renal; 10 µM unless noted) of the same compound?
Its growth is 99.9%.

What about the growth (COLO 205 colon; 10 µM unless noted) of the same compound?
The growth was 103%.
